# Source: PubChem BioAssay AID540359 (Broad Institute, 2011)
# Entries with a potency or affinity are not part of this list. The source made the active and inactive calls. How the calls were made is not given here.
# Biological target: UDP-galactopyranose mutase (Mycobacterium tuberculosis (strain ATCC 25618 / H37Rv)) (UniProt P9WIQ1)
# Assay: Mycobacterium tuberculosis UGM enzyme inhibition, dose response confirmation, purified biochemical assay (AID 540359)
# Conditions: plate reader activity; series mostly up to 50 µM; activity change, negative = inhibition: at the top concentration
# UDP-galactopyranose mutase (Mycobacterium tuberculosis (strain ATCC 25618 / H37Rv)), sequence (P9WIQ1 whole entry, looked up): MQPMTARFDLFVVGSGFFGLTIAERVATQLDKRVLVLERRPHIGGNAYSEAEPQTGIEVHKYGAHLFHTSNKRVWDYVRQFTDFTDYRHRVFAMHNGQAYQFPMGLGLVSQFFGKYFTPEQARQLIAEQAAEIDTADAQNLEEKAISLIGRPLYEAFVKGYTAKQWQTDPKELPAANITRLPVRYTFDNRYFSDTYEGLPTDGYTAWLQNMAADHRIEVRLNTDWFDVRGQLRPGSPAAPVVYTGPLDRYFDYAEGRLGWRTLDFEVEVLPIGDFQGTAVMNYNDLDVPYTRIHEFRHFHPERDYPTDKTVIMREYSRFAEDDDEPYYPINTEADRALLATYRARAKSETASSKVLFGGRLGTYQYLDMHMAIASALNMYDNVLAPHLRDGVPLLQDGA
row,Compound,"activity change, negative = inhibition"
1,C=C1c2cc(C)ccc2NC(=O)N1c1ccc(C)cc1,-7.4% (inactive)
2,COc1ccc2[nH]c(C)c(CCN(Cc3cccs3)C(=S)Nc3ccccc3OC)c2c1,-8.12% (inactive)
3,CCOc1ccc(C(=O)NC(=S)Nc2cccnc2)cc1,-1.97% (inactive)
4,Cc1nn(-c2ccccc2)c(Cl)c1C(=O)NCC1CCCO1 (stereo not drawn),-0.88% (inactive)
5,N=c1n(CCN2CCCC2)c2ccccc2n1CC(O)c1ccco1 (stereo not drawn),-7.28% (inactive)
6,COc1ccccc1N1CCN(C2CCCN(C(=O)CCC(=O)N(C)C)C2)CC1 (stereo not drawn),0.112% (inactive)
7,COc1ccc(/C=C/C(=O)OCC(=O)NC2CCCCCC2)cc1OC,-0.651% (inactive)
8,COc1ccc(CCn2c(=N)c(S(=O)(=O)c3ccc(C)cc3)cc3c(=O)n4ccccc4nc32)cc1,-9.16% (inactive)
9,Cc1c(N=C2N=C(NC(=O)c3ccc(F)cc3)c3ccccc32)c(=O)n(-c2ccccc2)n1C,-29% (inactive)
10,Cc1cc(C(=O)OCC(=O)Nc2c(Cl)cccc2Cl)c(C)o1,-2.82% (inactive)
11,COc1ccccc1NC(=O)C1CCN(S(=O)(=O)c2cccs2)CC1,-1.77% (inactive)
12,CCOC(=O)/C(C#N)=C1\CC2CCC1(C)C2(C)C (stereo not drawn),-1.94% (inactive)
13,COc1cc2c3nnc(-c4ccc(F)cc4)c-3cn(Cc3ccc(C)cc3)c2cc1OC,-15.2% (inactive)
14,COc1ccccc1NS(=O)(=O)c1cc(N)ccc1N1CCCC1,-3.52% (inactive)
15,CCOC(=O)c1c(C)nc2ccccc2c1C,-1.7% (inactive)
16,COc1ccc(N=Cc2c(O)n(-c3cccc(C)n3)c(=O)c3ccccc23)c(OC)c1,-10.3% (inactive)
17,O=C(OCc1ccc(Br)cc1)c1cnc(Cl)c(Cl)c1,-1.03% (inactive)
18,CCN(CC)S(=O)(=O)c1ccc2c(c1)c(=O)c(C(=O)NCc1ccco1)cn2C,2.92% (inactive)
19,COc1ccc(N2C(=O)c3cccc4c(N(C)CCO)ccc(c34)C2=O)cc1,7.74% (inactive)
20,COc1cccc(/C=N/n2c(-c3ccco3)nc3ccccc3c2=O)c1OC,-1.41% (inactive)
21,COc1cc(N2CCCC2)c(OC)cc1/C=C(/C#N)c1ccc(Br)cc1,-9% (inactive)
22,CCOC(=O)c1cnc2ccc(Cl)cc2c1NCCN(C)C,-0.284% (inactive)
23,O=C1C2C3C=CC(C3)C2C(=O)N1CCN1CCN(S(=O)(=O)c2ccc3ccccc3c2)CC1 (stereo not drawn),-0.268% (inactive)
24,Cc1n[nH]c(=O)c2c(NC(=O)CSc3nnc(-c4ccco4)n3C)oc(C)c12,-7.02% (inactive)
25,CCc1ccc(C(CC(=O)c2ccc(Cl)cc2)C(=O)O)cc1 (stereo not drawn),-0.867% (inactive)
26,COc1ccc(C(=O)Oc2ccc(Br)cc2C(=S)N2CCOCC2)cc1,-6.52% (inactive)
27,CCc1cc(C(=O)c2ccc(C)cc2)c(NC(=O)CCl)s1,-9.95% (inactive)
28,Cc1ccc(-c2nc3sc(C#N)c(N)n3c(=O)c2C#N)cc1,12.5% (inactive)
